High-throughput results from PubChem.
A selection: hits, their analogues and other compounds. The true share with any hit is near 5.8%.
12-LOX inh: blocks human arachidonate 12S-lipoxygenase; P18054; purified 12hLO, xylenol orange hydroperoxide absorbance; Potency, µM (titrated, usually from 108 µM), for inactives: at the top dose activity change, negative = inhibition, actives largely listed as inhibitors; 580,000 tested, 1.1% active; further: on the % scale 0 is the no-effect control and ±100 the full control effect
Target sequence (P18054 whole entry, looked up): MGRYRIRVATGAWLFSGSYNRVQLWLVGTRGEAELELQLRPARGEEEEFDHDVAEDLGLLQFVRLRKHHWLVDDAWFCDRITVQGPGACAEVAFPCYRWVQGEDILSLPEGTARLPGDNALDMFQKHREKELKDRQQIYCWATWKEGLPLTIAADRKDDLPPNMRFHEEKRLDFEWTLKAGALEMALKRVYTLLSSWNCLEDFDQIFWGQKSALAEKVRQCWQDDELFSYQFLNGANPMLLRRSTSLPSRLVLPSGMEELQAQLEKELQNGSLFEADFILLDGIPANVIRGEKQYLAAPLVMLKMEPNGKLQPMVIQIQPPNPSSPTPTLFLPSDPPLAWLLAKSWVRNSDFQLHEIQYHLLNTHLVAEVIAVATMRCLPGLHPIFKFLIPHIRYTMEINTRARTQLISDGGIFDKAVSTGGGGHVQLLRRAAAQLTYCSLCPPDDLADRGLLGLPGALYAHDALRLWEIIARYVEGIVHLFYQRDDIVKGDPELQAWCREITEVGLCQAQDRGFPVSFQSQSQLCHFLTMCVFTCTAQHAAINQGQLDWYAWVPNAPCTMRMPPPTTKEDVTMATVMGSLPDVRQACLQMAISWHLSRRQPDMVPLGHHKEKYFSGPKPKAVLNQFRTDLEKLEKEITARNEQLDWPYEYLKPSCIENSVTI
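Hydroperoxide product was detected by ferrous iron/xylenol orange as the 573 to 405 nm absorbance ratio. Arachidonic acid at 40 uM (final) was turned over for 30 min at room temperature by 150 nM human 12hLO, pH 7.0 Hepes buffer, after 15 min compound preincubation.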
MCF10A rerep: inducers of DNA re-replication in MCF 10A breast cells | Potency, µM (highest dose often 46.1 µM), inactives show top-dose activity, positive = re-replication, usual class: activators | MCF 10A DNA re-replication, Hoechst nuclear intensity, 48 h | 350,000 tested, 2.9% active; further: % of control where 0% means no effect; nearly all actives have a fitted effect of over 50% in size
KB-3-1 cytotox: kills parental KB-3-1 adenocarcinoma cells; KB-3-1 viability, CellTiter-Glo ATP luminescence, 72 h; Potency, µM (titrated, usually from 46.1 µM), usual class: cytotoxic; 400,000 tested, 1.4% active; further: on the % scale 0 is the no-effect control and ±100 the full control effect; nearly all actives have a fitted effect of over 60% in size
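Screening of KB-3-1 cells (DMEM, 10% FBS, phenol-red free) ran from lowest to highest compound concentration; after 72 h at 37 °C viability was read luminescently and curves fitted.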
PINK1 modulator: modulators of PINK1 expression; 410,000 tested, 0.2% active; PINK1 immunofluorescence, high-content cytometry, 24 h; AID 624263; Potency, µM (highest dose often 76.6 µM), inactives show top-dose activation (PINK1 increase), most hits filed as activators; active means well fitted activation curve with a large enough effect; inconclusive means small, poorly fitted or top-dose-only effect; cell line not stated here; further: % of control where 0% means no effect; nearly all actives have a fitted effect of over 65% in size
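Compound titrations (5 concentrations, 24 h) on a stable cell line; DMSO and CCCP controls. Endpoint: fixed-cell PINK1 immunofluorescence with mitochondrial, cell and nuclear markers, scanned by microplate cytometer.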
SW480 rereplic: induces DNA re-replication in SW480 colon adenocarcinoma cells. SW480 DNA re-replication, Hoechst DNA content imaging, 48 h. Potency, µM (highest dose often 46.1 µM), for the others: top-dose re-replication activation, most hits filed as activators. 340,000 tested, 1.8% active. AID 624297; further: % of control where 0% means no effect; nearly all actives have a fitted effect of over 55% in size
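Per well, 250 cells were exposed to pinned compound for 48 hr. Nuclear DNA was visualised with Hoechst (40 min, 37 C) and total object intensity recorded by fluorescence scanning.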
KB-V1 cytotox: kills drug-selected multidrug resistant KB-V1 cells | KB-V1 MDR cells viability, CellTiter-Glo, 72 h | Potency, µM (highest dose often 46.1 µM), hits mostly cytotoxic | 400,000 tested, 3.4% active | AID 1347076; further: on the % scale 0 is the no-effect control and ±100 the full control effect; nearly all actives have a fitted effect of over 60% in size
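Readout: CellTiter-Glo luminescence, 10 min after addition. Cells: KB-V1 MDR subline, 72 h at 37 degrees C with compound. Analysis: corrected, normalized data fitted to concentration-effect curves.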
Active calls of the source: *; i = inactive; ? = inconclusive; · = no result shown; [ ] = another dose, or the depositor's remark. Unless noted, the call rests on the fitted dose curve; in most records, active means well fitted curve in the direction sought with a large enough effect; inconclusive means small, poorly fitted or top-dose-only effect, or another doubt; inactive means no such curve, though single readings can be large; an effect the other way counts as inactive or inconclusive. Potency means the concentration at half of the fitted maximal effect.

SMILES	12-LOX inh	MCF10A rerep	KB-3-1 cytotox	PINK1 modulator	SW480 rereplic	KB-V1 cytotox
CCN(CCNc1ccc([N+](=O)[O-])c2cccnc12)S(=O)(=O)c1ccccc1	0%	10%	i	40µM*	-9%	i
CC[C@H]1CN2CC[C@H]1C[C@@H]2CNC(=S)Nc1ccc(C)cc1Br	-10%[176 µM]	·	·	·	·	·
COc1ccc(-c2ccc(OC)c(OC)c2OC)cc1	13%	4.6µM*	?	5%	3.7µM*	?
CC(CO)NC(=O)C1C=C2c3cccc4[nH]cc(c34)CC2N(C)C1 (configuration not stated)	·	-4%	·	·	-3%	·
Cn1nc(C2CCCCC2)cc1[C@H]1CN2CC[C@H]1C[C@@H]2CNS(C)(=O)=O	30%[176 µM]	·	·	·	·	·
C[C@]12CC[C@H]3[C@@H](CCC4=CC(=O)CC[C@@]43C)[C@H]1CC[C@H]2O	2%	·	·	·	·	·
COc1ccc(C)cc1NC(=O)c1cn(C)c2ccccc12	-3%	·	·	·	·	·
CCCCCN1C(=O)c2cc(OC)ccc2[C@@]2(C(=O)OCC)Cc3cc(Cl)ccc3[C@@H]12	?	·	0.65µM*	-1%	·	1.6µM*
O=C(Cc1ccccc1)N1CCN(C2CCCC2)CC1	0.89µM*	2%	i	-1%	1%[9.22 µM]	i
Nc1cccc(-c2cn(C[C@H]3CC4CCN3C[C@@H]4C(=O)NC3CCCCC3)nn2)c1 (some centres not stated)	75%[176 µM]	·	·	·	·	·
Cc1ccc(-c2nc3c(=O)n(C)c(=O)nc-3n(C)n2)cc1	·	·	2.6µM*	-1%	·	7.3µM*
O=C1CC2OCC=C3CN4CCC56c7ccccc7N1C5[C@H]2[C@H]3C[C@H]46 (some centres not stated) (tested in a mixture with another compound)	·	·	·	·	-5%	·
NCCNc1ccc([N+](=O)[O-])c2cccnc12	-18%	0.65µM*	?	0%	24%	i
O=c1c(C=NCc2cccs2)c(O)n(C2CCCCC2)c(=O)n1C1CCCCC1	0%	8%	i	7%	-6%	i
C[C@]12CC[C@H]3C(=CCc4cc(O)ccc43)[C@@H]1CCC2=O	?	?	?	2%	-26%	8.2µM*
CCOC(=O)c1cnc(N2CC2)nc1N	11%	?	?	-4%	?	5.8µM*
CCCCn1c(NS(=O)(=O)c2ccccc2)c(C(=O)OCC)c2nc3ccccc3nc21	0%	6.5µM*	i	?	16µM*	?
Cc1nc(-c2ccccc2Br)cc([C@H]2CN3CC[C@H]2C[C@@H]3CNC(=O)Nc2ccccc2)n1	11µM*	·	·	·	·	·
O=C1CS(=O)C2(CCNCC2)N1c1ccccc1 (configuration not stated)	62%	·	·	·	·	·
CC12CCC3C(CCC4(O)CC(O)CCC34C=NO)C1(O)CCC2C1=COC(=O)C1 (configuration not stated)	12%	?	0.37µM*	-1%	1.6µM*	?
CCOC(=O)[C@]12Cc3c(cc(OC)c(OC)c3OC)[C@H]1N(Cc1ccccc1)C(=O)c1ccccc12	-6%	?	i	4%	0%	?
Cc1ccc(N2C(=O)NC(=O)/C(=C/c3ccoc3)C2=O)cc1	?	-1%	?	2%	0%	i
O=C1C(I)=CC(=C(c2cc(I)c(O)c(I)c2)c2ccccc2C(=O)O)C=C1I	5.1µM*	?	·	·	-3%	·
O=C(C1CCOCC1)N1CCC2(CC1)NCc1ccccc1-n1ccnc12	16%	·	·	·	·	·
O=[N+]([O-])c1cccc(CN2CCN(Cc3ccc(Br)cc3)CC2)c1	?	9.2µM*	?	6%	-15%	i
SMILES	12-LOX inh	MCF10A rerep	KB-3-1 cytotox	PINK1 modulator	SW480 rereplic	KB-V1 cytotox
CCCCn1c(=O)c(C(=O)Nc2ccccn2)c(O)c2ccccc21	7%	6%	10µM*	1%	-43%	i
C=CCN(C)C(=O)[C@H]1CN2CCC1C[C@@H]2Cn1cc(-c2ccccc2)nn1 (some centres not stated)	17%[176 µM]	·	·	·	·	·
COc1cc2c(cc1OC)-c1c(OC)c(OC)c(OC)c3ccnc(c13)C2=O	-10%	?	i	-1%	8.2µM*	?
CCCNC(=O)N1[C@H]2CC[C@@H]1C(C(=O)OC)=C(c1ccc(-c3ccccc3)c(F)c1)C2	3%	5%	?	?	-16%	?
Clc1ccc(CCC(Cn2ccnc2)Sc2c(Cl)cccc2Cl)cc1 (configuration not stated)	?	?	?	3%	-56%	21µM*
CCc1ccc(NC(=O)C(C)OC(=O)c2c(C)nn(Cc3ccccc3)c2Cl)cc1 (configuration not stated)	-1%	12%	i	4%	?	?
COc1ccccc1N1CCN(CCc2c[nH]c3cc4c(cc23)OCO4)CC1	?	17%	i	-1%	13%	18µM*
C/C=C(\C)C(=O)N[C@@H](c1ccccc1)[C@@H](O)C(=O)O[C@H]1C[C@@]2(O)[C@@H](OC(=O)c3ccccc3)C3[C@](C)(C(=O)[C@H](OC(C)=O)C(=C1C)C2(C)C)[C@H](O)C[C@H]1OC[C@@]31OC(C)=O (some centres not stated)	37%	0.23µM*	0.0073µM*	7%	1.5µM*	?
O=C(c1ccco1)N1[C@H]2CC[C@@H]1c1cnc(-c3ccc(F)cc3)nc1C2	6%	·	·	·	·	·
Cn1cc(C(=O)c2ccccc2)c2ccccc21	18%	16%	i	3%	1%	i
O=C(/C=C/c1ccc(F)cc1)NNC(=O)CCN1CCN(Cc2ccccc2)CC1	0%	10µM*	?	0%	?	i
CN(C)P(=O)(NC(=O)c1cccn1C)N(C)C	18%	-3%	i	-1%	5%	i
Cc1cccc(-n2c(O)c(/C=C3/C(c4ccccc4)=Nc4ccccc43)c(=O)[nH]c2=O)c1	-23%	3.7µM*	5.2µM*	3%	3.7µM*	?
CCn1c(=O)c(=O)[nH]c2cc(C(=O)N3C4CCC3CC4)ccc21	21%	·	·	·	·	·
CC(C)C(=O)c1cn(Cc2ccc(C#N)cc2)c2ccccc12	-6%	23%	?	-1%	15%	i
